This is a sample that favours compounds with a hit; in the whole collection about 9.4% have one here.
SMN2 splice enh – SMN2 splice variant enhancement | HEK293 SMN2-luciferase splicing reporter, luminescence, 30-36 h | Potency, µM (doses to about 46.1 µM), hits mostly activators | actives 2.8% (n = 210,000) | AID 1458; note: nearly all actives have a fitted effect of over 55% in size
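HEK293 cells carry an SMN2 […]–luciferase reporter in which exon 7 inclusion puts luciferase in frame. Cells were plated 10-12 h before compound addition, then incubated 30-36 h at 37C. ONE-Glo luminescence was read; sodium butyrate at 4.5 mM final served as control.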
FLuc modulator – inhibits or activates purified firefly luciferase, miR-21 counter-screen. purified FLuc, Km substrates, luminescence inhibition. Potency, µM (doses to about 57.5 µM), actives largely listed as inhibitors. actives 6.9% (n = 360,000). P08659; note: nearly all actives have a fitted effect of over 55% in size
Target sequence (P08659 whole entry, looked up): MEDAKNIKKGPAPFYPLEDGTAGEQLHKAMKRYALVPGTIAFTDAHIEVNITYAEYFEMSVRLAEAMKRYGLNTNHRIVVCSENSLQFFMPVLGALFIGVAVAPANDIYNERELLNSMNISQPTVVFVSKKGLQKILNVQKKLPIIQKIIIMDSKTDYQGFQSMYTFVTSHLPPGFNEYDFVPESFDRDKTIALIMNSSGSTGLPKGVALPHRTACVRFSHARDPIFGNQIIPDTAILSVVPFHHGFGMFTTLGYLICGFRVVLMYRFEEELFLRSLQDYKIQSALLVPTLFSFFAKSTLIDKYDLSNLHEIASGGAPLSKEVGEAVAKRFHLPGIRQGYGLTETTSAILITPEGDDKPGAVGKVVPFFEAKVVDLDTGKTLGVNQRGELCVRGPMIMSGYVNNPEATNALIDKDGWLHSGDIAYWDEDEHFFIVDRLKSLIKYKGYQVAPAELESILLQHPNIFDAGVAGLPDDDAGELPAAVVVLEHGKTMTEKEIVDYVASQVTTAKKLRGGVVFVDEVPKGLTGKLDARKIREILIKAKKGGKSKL
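Purified P. pyralis luciferase, 10 nM final, with Km-level 10 uM D-luciferin and 10 uM ATP in 50 mM Tris acetate pH 7.5, 10 mM Mg acetate, 0.01% Tween-20, 0.05% BSA; 6-point qHTS titration about 60 µM downward; luminescence read.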
Rab9 prom act – activators of Rab9 promoter. AID 485297. actives 2.8% (n = 320,000). Huh7 Rab9 promoter-luciferase reporter, luminescence, 24 h. Potency, µM (highest dose often 9.22 µM), actives largely listed as activators; note: nearly all actives have a fitted effect of over 60% in size
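Quantitative HTS format; Huh7 Rab9-luciferase reporter cells (1500/well) receive compound 2 h post-plating, incubate 24 h at 37 °C, then get luciferase reagent for 10 min before luminescence reading.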
NPC1 prom act – activates the NPC1 promoter; AID 485313; Potency, µM (doses to about 9.22 µM), usual class: activators; actives 2.4% (n = 320,000); Huh7 NPC1 promoter luciferase reporter, 24 h; note: nearly all actives have a fitted effect of over 60% in size
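Stable NPC1-promoter luciferase Huh7 line; cpd (DMSO) 24 h, 37 °C, 5% CO2; Amplite luciferase reagent 10 min RT; luminescence readout. qHTS format.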
ELG1 DNA repair – blocks ELG1-dependent DNA repair in HEK293T cells; actives 2.3% (n = 330,000); AID 504467; HEK293T ELG1-luciferase reporter, luminescence, 16 h; DNA damage induced by 5-fluorouridine; Potency, µM (top dose mostly 46.1 µM), hits mostly inhibitors; note: nearly all actives have a fitted effect of over 55% in size
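Step one: seed 2,000 cells per well. Step two: pin-transfer compound or DMSO alongside 5-fluorouridine. Step three: incubate 16 hr, 37 °C, 5% CO2. Step four: add ONE-Glo, wait 30 min, read luminescence.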
ELG1 genotox – inducers of genotoxicity in HEK293T ELG1-luciferase cells; HEK293T ELG1-luciferase reporter, luminescence, 16 h; Potency, µM (series often up to 46 µM), most hits filed as activators; actives 1.3% (n = 330,000); note: nearly all actives have a fitted effect of over 60% in size
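16 hr compound incubation (37 °C, 5% CO2) of HEK293T cells carrying luciferase-tagged ELG1; luciferase then measured by ONE-Glo luminescence after 30 min at RT.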
Large screens that a line does not name were inactive. Calls come from the whole dose curve; as a rule, active = well fitted curve in the direction sought with a large enough effect; inconclusive = small, poorly fitted or top-dose-only effect, or another doubt; inactive = no such curve, though single readings can be large; an effect the other way counts as inactive or inconclusive.

CCCCC(CC)COCC1CO1 (stereo not drawn)	none (no result: FLuc modulator, Rab9 prom act, NPC1 prom act, ELG1 DNA repair, ELG1 genotox)
O=C(CCn1c(=O)oc2ccccc21)Nc1ccc2c(c1)OCCO2	FLuc modulator 19µM, Rab9 prom act inconclusive, NPC1 prom act inconclusive, ELG1 DNA repair inconclusive, ELG1 genotox inconclusive (no result: SMN2 splice enh)
COc1ccc(/C=C2\SC(=S)N(CCCC(=O)Nc3ccccc3C(=O)O)C2=O)cc1OC	none (no result: SMN2 splice enh)
O=C(Nc1ccc(NC(=O)c2ccco2)cc1)c1ccc2c(c1)OCO2	ELG1 genotox inconclusive
CCCCc1nc2c(c3c1C[C@H](C)OC3)CN(C(=O)NCc1ccco1)CC2	none (no result: FLuc modulator, Rab9 prom act, NPC1 prom act, ELG1 DNA repair, ELG1 genotox)
CN(C)c1ccc(/C=C/c2ccc3c4ccccc4ccc3[n+]2-c2ccccc2)cc1	FLuc modulator 27µM, ELG1 DNA repair 1.5µM
Cc1ccc(NC(=O)c2cc(S(=O)(=O)N3CCc4ccccc43)cn2C)c(Cl)c1	none (no result: SMN2 splice enh, Rab9 prom act, NPC1 prom act, ELG1 DNA repair, ELG1 genotox)
c1ccc(Nc2nnc(SCc3cccc4ccccc34)s2)cc1	FLuc modulator inconclusive
CCOC(=O)N1CCC(N2Cc3cccc(C(=O)Nc4ccc(CC)cc4)c3C2=O)CC1	FLuc modulator 12µM, ELG1 DNA repair inconclusive
COc1ccc(CN(C)C(=O)COC(=O)c2cc([N+](=O)[O-])ccc2N2CCCC2)c(OC)c1OC	ELG1 DNA repair 15µM (no result: SMN2 splice enh, FLuc modulator, Rab9 prom act, NPC1 prom act)
CCc1nc2ccccc2c(C(=O)OCC(=O)Nc2cccc(S(=O)(=O)NC3=NCCCCC3)c2)c1C	ELG1 DNA repair 13µM (no result: SMN2 splice enh)
Cc1nc2cc(NS(=O)(=O)c3ccccc3)ccc2n1C	none
O=[N+]([O-])c1ccc(S(=O)(=O)Nc2ccc(-c3ccc(N4CCCC4)nn3)cc2)cc1	none (no result: SMN2 splice enh)
CCn1c(C)nc2cc(C(=O)NN=Cc3ccccc3OC(F)F)ccc21	ELG1 DNA repair inconclusive (no result: SMN2 splice enh, FLuc modulator, Rab9 prom act, NPC1 prom act)
Oc1c(C2=NCCNC(C(F)(F)F)=C2)ccc2ccccc12	SMN2 splice enh 11.2µM, FLuc modulator 4.78µM, Rab9 prom act 2.24µM, NPC1 prom act 2.82µM, ELG1 DNA repair inconclusive, ELG1 genotox 9.2µM
COC(=O)c1sc(N)c(C(=O)OC)c1COC(=O)C1CC(=O)N(Cc2ccco2)C1 (stereo not drawn)	ELG1 DNA repair 8.2µM
N#CCCn1c(=O)cnc2cnc(Nc3ccccc3)nc21	none (no result: FLuc modulator, Rab9 prom act, NPC1 prom act, ELG1 DNA repair, ELG1 genotox)
Cc1ccc(-c2csc(NC(=O)c3ccc(C)o3)n2)cc1	FLuc modulator inconclusive
OCc1cnc(SCc2ccccc2)n1Cc1ccccc1	none
COc1cccc(NC(=O)c2ccc(CN3CCOCC3)cc2)c1	SMN2 splice enh inconclusive, FLuc modulator 11µM, Rab9 prom act 3.2µM, NPC1 prom act 4µM, ELG1 DNA repair inconclusive
O=Cc1cn(-c2ccccc2)nc1-c1ccncc1	SMN2 splice enh inconclusive
CS(=O)(=O)c1ccc2nc(NC(=O)c3ccccc3Br)sc2c1	FLuc modulator 9.53µM, Rab9 prom act inconclusive, NPC1 prom act 2.82µM, ELG1 DNA repair inconclusive, ELG1 genotox inconclusive (no result: SMN2 splice enh)
CC1CCc2c(C(=O)Nc3ccccn3)csc2C1 (stereo not drawn)	FLuc modulator 2.1µM, Rab9 prom act 3.2µM, NPC1 prom act 3.5µM, ELG1 DNA repair inconclusive, ELG1 genotox inconclusive (no result: SMN2 splice enh)
CCn1cc(C(=O)NCc2ccc(Cl)cc2)c(=O)c2cc(S(=O)(=O)N(C)C3CCCCC3)ccc21	none (no result: Rab9 prom act, NPC1 prom act, ELG1 DNA repair, ELG1 genotox)
Cc1cc(NC(=O)CSc2ccc(-c3nc4cc(C)c(C)cc4[nH]3)cn2)no1	FLuc modulator 0.19µM, Rab9 prom act 0.447µM, NPC1 prom act 2µM, ELG1 DNA repair inconclusive, ELG1 genotox inconclusive
O=C(Nc1ccc2[nH]c(=O)c(=O)[nH]c2c1)c1cccc(F)c1	SMN2 splice enh inconclusive (no result: Rab9 prom act, NPC1 prom act, ELG1 DNA repair, ELG1 genotox)
CCC(=O)C1=C(c2cccc([N+](=O)[O-])c2)N(C(=O)CC)n2c(nnc2C2CCCCC2)S1	none (no result: SMN2 splice enh, Rab9 prom act, NPC1 prom act, ELG1 DNA repair, ELG1 genotox)
CCCCN1C(=O)/C(=C/C=C2\Oc3ccccc3N2CC)SC1=S	none (no result: SMN2 splice enh)
Cc1ccc(/C=N/NC(=O)c2cccc([N+](=O)[O-])c2)o1	none
COC(=O)Cn1ncc2c3ccccc3n(Cc3ccccc3)c2c1=O	none
